For 25 compounds, parasite growth results are on record in the supplement of paper PMC4894684.

Structures are written as SMILES. Where a name gives a salt, the structure may show the parent alone. ± gives the standard deviation of the averaged measurements.

For the experiment, the system named is Toxoplasma gondii RH (in HFF). The experiment in a line: parasite growth relative to the screen mean (all compounds = 100%); higher = less inhibition of parasite growth. The note with it: 5 µM; 72 h; oxygen 21 %. An outline of the steps:
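Library compounds, held as 10 mM DMSO stocks, were pinned to 5 µM final onto confluent human foreskin fibroblasts in 96-well plates. The cells were infected within 2 h with RH β-Gal–GFP Toxoplasma (MOI 1:5), grown 72 h at 21% O2, and assayed for parasite number by CPRG β-Gal using in-plate standard curves. Growth is reported relative to the screen mean, in which all compounds = 100%, averaged over two screens, and CellTiter-Blue checked uninfected host-cell viability.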
In turn, `COc1cccc(NC(=O)/C=C/c2ccc(Cl)cc2)c1` showed a parasite growth of 136.1 ± 0.67%.

Compound `N[C@H](C(=O)O)[C@H](OCc1ccccc1)C(=O)O` (racemic) showed a parasite growth of 80.3 ± 61%. Next, `O=C(NCCCN1CCCCCC1)C(c1ccccc1)C1CCCCC1` (stereo not given): 83 ± 2.4%.

Take `Cc1c(CC(C)(C)C(=O)O)n(Cc2ccc(Cl)cc2)c2ccc(F)cc12`: the parasite growth amounted to 129 ± 22%. `CC(C)NCC(O)COc1ccc(CCOCC2CC2)cc1` (stereo not given) [Betaxolol hydrochloride] came in with a parasite growth of 89.4 ± 13%. Consider `COc1ccc2cc([C@H](C)C(=O)O)ccc2c1` [Naproxen sodium], for which the parasite growth came to 89.9 ± 13%.

For the compound `CN(C)CCC=C1c2ccccc2COc2ccccc21` [Doxepin hydrochloride], the parasite growth amounted to 159 ± 36%. Consider `Cc1sc(N)c(C(=O)c2cccc(C(F)(F)F)c2)c1C`, for which the parasite growth amounted to 141 ± 7.3%. Compound `CC(=O)O[C@@H]1C[C@H]2C(C)(C)C(=O)C=C[C@]2(C)[C@H]2CC[C@@]3(C)[C@H](c4ccoc4)OC(=O)[C@H]4O[C@]43[C@@]21C` [Gedunin] came in with a parasite growth of 62.3 ± 9.6%. Consider `CN1c2cc3c(cc2N=C(c2ccc(C(=O)O)cc2)c2ccccc21)C(C)(C)CCC3(C)C`, for which the parasite growth amounted to 61.4 ± 34%. On to `Oc1ccc(Nc2nc(-c3ccc(Cl)cc3)cs2)cc1`, for which the parasite growth came out at 26.9 ± 8%. Next, `CN(CCOc1ccc(-c2ccc3c(c2)OCO3)cc1C(C)(C)C)CC(=O)O`: 110 ± 38%. Compound `COc1ccc(NC(=O)c2ccc(-c3ccc(-c4noc(C)n4)cc3C)cc2)cc1N1CCN(C)CC1` gave a parasite growth of under 0%.

`O=C(Nc1ccccc1)c1cc([N+](=O)[O-])ccc1Cl` came in with a parasite growth of 103 ± 18%. Compound `COc1ccc(CN2C(=O)C(=O)c3cc(OC(F)(F)F)ccc32)cc1` showed a parasite growth of 68.6 ± 14%. For the compound `CN(C)CCCN1c2ccccc2CCc2ccc(Cl)cc21` [Clomipramine hydrochloride], the parasite growth is 38.4 ± 2.9%. For `Cc1ccc(NC(=O)c2cccc(N(C)C)c2)cc1NC(=O)c1ccc(O)cc1` the value was 141 ± 7.3%; for `CCN(CC)CCCCC1CCN(CC(=O)N2c3ccccc3C(=O)Nc3cccnc32)CC1`, 141 ± 17%.

In turn, `COc1cc(SC)ccc1C(=O)N1CCC(Cc2ccccc2)CC1` returned a parasite growth of 112 ± 5.8%. Take `O=C(c1ccc(Nc2nccc(-c3cc4ccccc4s3)n2)cc1)N1CCC(N2CCCC2)CC1`: the parasite growth is under 0%. `O=C(Nc1ccc(C(F)(F)F)cn1)N1CCN(c2ncccc2C(F)(F)F)CC1` had a parasite growth of 135 ± 6.2%. The compound `CCn1ccnc1CC1COc2ccccc2O1` (stereo not given) [Imiloxan hydrochloride] displayed a parasite growth of 120 ± 7%.

`O=C(O)C=C1CCCc2ccccc2C1O` (stereo not given) showed a parasite growth of 112 ± 16%. Next, `C[N+](C)(C)CCCCCNCC12CC3CC(CC(C3)C1)C2`: 120 ± 3.1%.

`Cc1ccccc1N=Nc1ccc(NC(=O)c2ccnn2C)c(C)c1` gave a parasite growth of 82.7 ± 23%.
